Hits are enriched below; roughly 3.2% of the tested compounds scored in any of these assays.
CaV13 FRET inh: Disruptors of the CACNA1D IQ motif to Ca2+-dependent inactivation inhibitor domain association, primary screening, Förster resonance energy transfer in intact living …. HEK cells, CFP/YFP FRET ICDI-IQ, plate reader, 10 min; percent FRET-ratio fall versus neutral wells. inhibition, % at 12.3 µM. 340,000 tested, 0.098% active;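 active means mean replicate inhibition of at least 30% and at least 1% of replicates passing that level; inconclusive means only one of the two criteria is met; inactive means neither criterion is met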;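 further: 0% = median of the neutral control wells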
rRNA inh HTS: reduced GFP signal of wild-type E. coli, primary screen, bacterial rRNA inhibitor project, GFP/RFP fluorescence, OD600, single point | GFP signal change (wild-type ribosome), % (concentration not given with the values) | 350,000 tested, 1.6% active | E. coli WT GFP vs humanized-ribosome RFP mutants, 24 h; hits give low values; DMSO median 0, no signal -100;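 active means significant combined selectivity score with lowered wild-type GFP, culture density cut under 30%, mutant RFP and density less affected; inactive means any of these conditions unmet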
DENV2 CPE: inhibitors of DENV2 cytopathic effect, primary screen, cell-based, plate reader, single concentration | DENV2-infected cells, cytopathic effect rescue | CPE inhibition, % at 9.99 µM | 350,000 tested, 1.7% active | AID 651640, 2012; in the data active means CPE inhibition above about 20%, passing the limit was not always enough; inconclusive means no clear call, values can overlap the other calls; tested in BHK-21 cells;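 further: 0% = median of neutral control wells and 100% = median of positive control wells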
PGC1a acetyl inh: inhibitors of PGC1a acetylation signal, primary screen, cell-based, U2OS, AlphaScreen, inhibitor mode. inhibition, % at 15.6 µM. AID 651687, 2012. 350,000 tested, 0.17% active. AlphaScreen anti-acetyl-lysine; with virally co-expressed GCN5 acetyltransferase;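 active means every replicate shows inhibition of at least 40%; inconclusive means mean inhibition at least 40% but some replicate below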;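 further: 0% = neutral control wells and 100% = positive control wells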
ERAP1 inh: human ERAP1 aminopeptidase inhibitors, primary screen, biochemical, single point, plate reader. Endoplasmic reticulum aminopeptidase 1 (Homo sapiens), Q9NZ08. recombinant ERAP1, Leu-AMC fluorescence, 60 min. inhibition, % at 10.7 µM. 340,000 tested, 0.15% active. AID 652197, 2013;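 active means mean replicate inhibition of at least 30%, or all replicates individually reaching that 30% level; inactive means mean below 30% and not every replicate reaching it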;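 further: 0% = neutral control wells and 100% = L-leucinethiol positive control wells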
GSIS activator: GLuc luminescence reporter in INS-1E cells, primary screen for activators of glucose-dependent secretion of insulin | 370,000 tested, 0.61% active | AID 743287, 2014 | activation, % at 16.6 µM | INS-1E GLuc reporter insulin secretion, 2-3 h;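 active means lowest replicate activation of at least 40%, so every replicate reaches that level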;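 further: 0% = median of neutral control wells and 100% = median of IBMX positive control wells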
AID977621: growth inhibition of wild-type GFP E. coli, dose response, H69 mutant RFP, cherry-pick. 1,900 tested, under 10 active. activity change, negative = inhibition at 50 µM. shares compounds with rRNA inh HTS. E. coli wild-type GFP strain growth, fluorescence, 24 h;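 active means Wild-type ribosome reporter drop at least double the humanized mutant ribosome reporter drop, growth loss under a set limit; inconclusive means no clear call, values can overlap the other calls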;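 further: wild-type GFP and H69 mutant RFP strains grown together 50/50 in each well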
AID977628: E. coli growth inhibition, wild-type GFP versus h24 humanized RFP strain, dose response, h24 mutant RFP vs wild-type GFP, cherry-pick. E. coli WT GFP strain growth, fluorescence, 24 h. activity change, negative = inhibition at 50 µM. 1,900 tested, under 10 active. AID 977628, 2014. shares compounds with rRNA inh HTS;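 active means compound lowering the normal-ribosome reporter at least twice as much as the humanized-ribosome reporter, growth loss under a set limit; inconclusive means no clear call, values can overlap the other calls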;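 further: wild-type GFP and h24 humanized RFP strains co-cultured 1 to 1 per well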
Numbers without * were called inactive; ? = inconclusive; / = not tested or not shown.

SMILES	CaV13 FRET inh	rRNA inh HTS	DENV2 CPE	PGC1a acetyl inh	ERAP1 inh	GSIS activator	AID977621	AID977628
Cc1cc(C)nc(SCc2cn3c(C)cccc3n2)n1	-13	-19*	-1	7	2	19	/	?
CCOc1cc(/C=N/NC(=O)c2ccccc2-n2cccc2)ccc1O	-6	-2	3	4	-2	-4	/	/
Cc1ccc2cccc(OCc3ccccc3)c2n1	-19	-26*	-4	12	-3	/	-10	-8
CCC(=O)Nc1sc(Cc2ccccc2)c(C)c1C(N)=O	-3	-51	-4	4	3	/	/	/
O=C(Nc1ccn(Cc2ccc(Cl)cc2)n1)c1ccccc1	-3	-24*	/	-1	2	-14	-1.2	-9.7
COC(=O)[C@]1(Cc2ccccc2)N=C(c2ccc(OCCCO)cc2)O[C@@H]1c1ccccc1	/	/	2	-77	-2	/	/	/
COc1ccc(-c2c(C(F)(F)F)nn(C)c2NC(=O)c2cccnc2)cc1	-4	-9	-4	-4	1	-8	/	/
COc1cc[n+]([O-])cc1[N+](=O)[O-]	-5	1.2*	9	-5	-5	8	-14	-6.7
Cc1cccc(NC(=O)NC(C)CCc2ccccc2)c1 (stereo unspecified)	-3	/	-2	-11	3	-21	/	/
COc1cccc(C(=O)c2c[nH]c(C(=O)NCc3cccnc3)c2)c1	-4	-29*	-7	-86	-1	-11	/	-10
O=[N+]([O-])c1ccccc1S(=O)(=O)Nc1ccc(S(=O)(=O)Nc2nccs2)cc1	-3	13	?	-5	-3	9	/	/
O=C(O)c1cc(-c2ccc(Cl)s2)nc2ccccc12	-6	-27*	-1	5	4	-7	-13	?
CCc1ccc(S(=O)(=O)Nc2cc(SCC(=O)O)c(O)c3ccccc23)cc1	1	-11	0	-9	1	-56	/	/
CC(=O)c1c(C)nn(CC(O)COc2ccc3c(c2)CCC3)c1C (stereo unspecified)	-9	-22*	/	-5	10	-8	-16	/
COc1cc(OC)nc(Oc2ccccc2C(=O)Oc2ccc(C)cc2)n1	-7	-24*	-3	-4	13	0	-21	/
COc1ccc(S(=O)(=O)Nc2cccc3c2O[C@@H](CN(C)Cc2ccc(Cl)c(Cl)c2)[C@H](C)CN([C@H](C)CO)C3=O)cc1	/	0	/	-20	/	-25	/	/
O=C(NCCc1ccc(Cl)cc1)c1ccc2nc[nH]c2c1	-7	-32*	-3	-6	6	9	/	?
CCc1ccc(OCC(=O)NC(NC(=S)Nc2ccccc2C)C(Cl)(Cl)Cl)cc1 (stereo unspecified)	-4	-17	9	-20	5	/	/	/
COc1cccc(C(=O)N2C[C@@H]3[C@H](c4ccccc42)[C@H](CO)N3Cc2ccccc2Cl)c1	/	-33*	1	-15	/	-8	/	?
C[C@H](CO)N1C[C@H](C)[C@@H](CN(C)C(=O)Nc2ccc(F)cc2)Oc2ccc(NC(=O)Cc3cn(C)c4ccccc34)cc2C1=O	/	-2	0	-8	1	-2	/	/
O=C1c2cccc3cccc(c23)C(=O)N1CCCn1ccnc1	-15	-21*	-7	9	7	31	-15	?
CO[C@H]1CN(C)C(=O)c2cc(NS(=O)(=O)c3cccc(F)c3)ccc2OC[C@@H](C)N(C(=O)Cc2cccnc2)C[C@H]1C	/	2	-1	11	-2	9	/	/
Cc1noc(C)c1NC(=O)Nc1cccc2c1O[C@H](CN(C)Cc1ccc(-c3ccccc3)cc1)[C@@H](C)CN([C@@H](C)CO)C2=O	/	-3	?	-9	-1	-11	/	/
O=C(c1ccc2c3c(cccc13)CC2)N1CCN(c2ncccn2)CC1	-7	-28*	-8	-13	2	-5	-12	-6.3
COCCNC(=S)N(CCc1c(C)[nH]c2ccc(OC)cc12)Cc1ccco1	-4	13	2	0	1	-18	/	/
SMILES	CaV13 FRET inh	rRNA inh HTS	DENV2 CPE	PGC1a acetyl inh	ERAP1 inh	GSIS activator	AID977621	AID977628
Cc1nc2ncnn2c(N2CCC(C(=O)NC3CCCC3)CC2)c1Cc1ccccc1	-6	-19*	3	3	-4	-16	-10	-7.5
CCOc1ccc(C(C)=O)cc1CN1C(=O)NC2(CCCCCCC2)C1=O	-1	-40*	7	-20	1	17	-0.93	-17
OC[C@@H]1[C@H](c2ccc(C#CC3(O)CCCC3)cc2)[C@@H]2CN(Cc3cccnc3)CCCCN12	/	6	6	5	/	10	/	/
O=C(Nc1cc(S(=O)(=O)N2CCCCC2)ccc1N1CCCCC1)C1CC1	0	-20*	3	-3	-1	-19	-6.5	-5.6
O=C(Nc1ccccc1Cl)N1C[C@H]2[C@@H](c3ccccc31)[C@@H](CO)N2Cc1ccccc1	/	-38*	-16	-11	3	3	/	?
O=C(Cn1c(CO)nc2ccccc21)NCCc1ccc(F)cc1	-6	-19*	-2	-2	/	9	?	/
Cc1noc(C)c1NC(=O)N(C)C[C@@H]1Oc2ccc(NC(=O)CCC(F)(F)F)cc2C(=O)N([C@H](C)CO)C[C@@H]1C	/	1	?	-6	-2	12	/	/
Cc1ccccc1NC(=O)COC(=O)c1ccc(S(C)(=O)=O)c([N+](=O)[O-])c1	-19	20	/	/	-3	5	/	/
Nc1nc(-c2cc(-c3ccccc3)no2)cs1	-16	-19*	?	-7	0	-4	-5.6	?
COCC#Cc1ccc([C@@H]2[C@@H](CO)N3CCCCN(Cc4cccnc4)C[C@@H]23)cc1	/	-1	4	1	-3	5	/	/
COc1ccc(C2CN=NC23CCc2ccccc2C3=O)cc1 (stereo unspecified)	-3	-20*	-3	-6	7	-16	1.1	/
CCS(=O)(=O)N1CCN(c2ccc([N+](=O)[O-])c(NCC3CCCO3)c2)CC1 (stereo unspecified)	-5	-21*	-3	4	3	-3	0.78	-5.8
C[C@H](CO)N1C[C@H](C)[C@@H](CN(C)S(=O)(=O)c2cccs2)OCCCC[C@H](C)Oc2ccc(NC(=O)c3ccncc3)cc2C1=O	/	-2	1	7	1	-7	/	/
O=C(N[C@@H]1CC[C@H](CCNC(=O)C2CCCC2)O[C@@H]1CO)c1ccncc1	/	1	9	3	0	7	/	/
